Molecules are shown by their SMILES. Active and inactive are the calls of the source. Cut-off read from the data, not from the text of the source: active = inhibition above about 33%; inactive = the rest.

The term inhibition denotes the relative decrease from the control value, in per cent.

The nature of this assay: VP16 transactivation reporter inhibitors, counter-screen for LRH-1 inverse agonist project, cell-based, luminescence, high throughput (AID 651615). Particulars: Gal4-VP16 luciferase reporter cells, at 3.6 µM, hits give high values.
Turning to `COc1ccc(-n2c(SCC(=O)NCc3ccco3)nc3sc4c(c3c2=O)CCN(C)C4)cc1`, the inhibition was -5.24% (inactive).

Regarding `Cc1nn(Cc2ccc(Cl)cc2)c(C)c1NC(=O)c1noc2c1CCCCC2`, the inhibition was 18.3% (inactive).

Turning to `O=C(CSc1n[nH]c(-c2ccccc2)n1)Nc1ccc(F)cc1F`, the inhibition is 3.19% (inactive).

Take `CCOc1ccc(CCNC(=O)COC(=O)CCC(=O)c2cccs2)cc1OCC`: the inhibition is -6.57% (inactive).

For the molecule `O=C(COC(=O)c1ccc(S(=O)(=O)N2CCCC2)cc1)Nc1ccc(N2CCOCC2)cc1`, the inhibition was -7.59% (inactive).

For `COc1cc(/C=C2/SC(=Nc3ccc(O)cc3)NC2=O)ccc1O`, the inhibition was -31.2% (inactive).

Regarding `COc1ccc(CCNC(=O)COC(=O)C23CC4CC(CC(C4)C2)C3)cc1`, the inhibition is 1.82% (inactive).

As for `Cc1cc(-c2nn3c(-c4ccccc4)nnc3s2)c2ccccc2n1`, the inhibition was -31.6% (inactive).

For `NC(=S)N/N=C/c1ccc(-n2nncc2-c2ccc(Cl)cc2)cc1`, the inhibition was 6.68% (inactive).

`COC(=O)c1ccc([C@H](NC(=O)c2ccco2)[C@]2(C)C[C@H]2C2CCCCC2)cc1`: the inhibition was 2.54% (inactive).

With `O=C(CN(Cc1ccccc1)C(=O)CCl)c1cccc(Br)c1`, the inhibition was -1.2% (inactive).

Consider `CCC(=O)N1CCN(c2ccc(NC(=O)c3ccc([N+](=O)[O-])o3)cc2)CC1`, for which the inhibition was -25% (inactive).

`CN(CCc1ccccc1)C(=O)c1ccc(NC(=O)Cc2ccc(NC(=O)C3CCCN(C(=O)CCc4ccccc4)C3)cc2)cc1` (stereo not given): the inhibition was 59.8% (active).

As for `O=C(NCc1ccco1)c1ccc([N+](=O)[O-])o1`, the inhibition was -13.8% (inactive).

For `CCOC(=O)c1c2c(n(Cc3ccccc3)c1C)C(=O)C(=O)c1ccccc1-2`, the inhibition is 54.6% (active).

`COC(=O)CNc1nc(-c2cccnc2)nc2ccccc12`: the inhibition is -0.85% (inactive).

Regarding `COc1ccc(NC(=O)CSc2sc3c(O)cc(=O)[nH]c3c2C#N)c(OC)c1`, the inhibition is 2.48% (inactive).

`COc1ccc(O)c(/C=N/Nc2nc(Nc3ccccc3)nc(-n3nc(C)cc3C)n2)c1`: the inhibition is -35.4% (inactive).

For the molecule `CC(=O)Nc1ccc(NC(=O)CSc2nnc(-c3cc4ccccc4o3)n2C)cc1`, the inhibition was -5.84% (inactive).

For `Cc1cc(OCC(=O)Nc2nccs2)c2c(C)cc(=O)oc2c1`, the inhibition is -19.8% (inactive).

As for `O=C(NCc1cccc(C(F)(F)F)c1)c1cc(-c2ccccc2)nn1CC1CC(c2cccnc2)=NO1` (stereo not given), the inhibition was 6.07% (inactive).

On to `O=C(CSc1nnc(CNC(=O)c2ccccc2F)o1)Nc1ccc2c(c1)OCCO2`, for which the inhibition was -7.98% (inactive).

On to `CN(CC(=O)Nc1ccc(N2CCOCC2)cc1)CC(=O)Nc1ccc(N2CCOCC2)cc1`, for which the inhibition was -8.87% (inactive).

On to `C#Cc1cccc(Nc2nc(NC(C)C)nc3ccsc23)c1`, for which the inhibition is 20.3% (inactive).

Turning to `C=CCn1c(SCC(=O)Nc2ccccc2C)nc(O)cc1=O`, the inhibition was -13.2% (inactive).

`Cc1cc(N2CCN(c3nc4ccccc4s3)CC2)n2ncnc2n1`: the inhibition was 50.3% (active).

As to `CC1(C)CC(=O)C=C(c2ccc3ncccc3c2)C1`, the inhibition is 14.3% (inactive).

Regarding `CCOc1ccc(CCNC(=O)COC(=O)CSc2ccccc2C)cc1OCC`, the inhibition was 8.24% (inactive).

For `O=C(CSc1ccccn1)Nc1nonc1[N+](=O)[O-]`, the inhibition was -15.1% (inactive).

As to `Cc1ccc(/C=C2\SC(=S)N(c3c(C)n(C)n(-c4ccccc4)c3=O)C2=O)cc1`, the inhibition was -2.06% (inactive).

`CC(=O)Nc1cc(-c2ccc(S(C)(=O)=O)cc2)cn2c(-c3ccc(F)cc3)cnc12`: the inhibition is -7.42% (inactive).

As to `O=C1CCN(CCCN2CCC(=O)N(Cc3ccccc3)C2=S)C(=S)N1Cc1ccccc1`, the inhibition was -0.72% (inactive).

Regarding `Cc1ccc(S(=O)(=O)N2CC(O)CC2C(=O)OCC(=O)Nc2ccc([N+](=O)[O-])cc2C(F)(F)F)cc1C` (stereo not given), the inhibition is -5.69% (inactive).

On to `CC1CCCC(C)N1C(=O)COC(=O)Cc1ccc(Cl)cc1` (stereo not given), for which the inhibition was 0.05% (inactive).

On to `Cc1cccc(OCC(=O)Nc2ccncc2)c1C`, for which the inhibition was 36.1% (active).

For the molecule `O=C(CSc1nnc(Cc2cccs2)n1-c1ccccc1)Nc1ccc2c(c1)OCCO2`, the inhibition is -2.43% (inactive).

Take `CCOCC(=O)Nc1cccc(C(=O)OCC)c1`: the inhibition was 2.72% (inactive).

Take `COc1ccc(Oc2ccc(NC(=O)c3ccccc3C)cc2)cc1`: the inhibition is -18.1% (inactive).

In the case of `ClCc1ncc(-c2ccc(Cl)cc2)o1`, the inhibition was -28.8% (inactive).

Consider `CCC(=O)N1CCN(c2ccc(Cl)cc2NC(=O)c2ccc([N+](=O)[O-])o2)CC1`, for which the inhibition was 4.86% (inactive).

The values are drawn from PubChem BioAssay.
